# Publication PMC11062922 (Nature Chemical Biology, 2023)
# Like-named read-outs stand apart in the source and are kept apart here.
# Legend:
# Details in all cases: read-out: apparent Kd, n = 1
# MAP2K2 = test system: MAP2K2
# MAP2K6 = test system: MAP2K6
# MAP4K2 = test system: MAP4K2
# [1] = compound concentrations:100 nM and 1000 nM (sheet 'Lestaurtinib' of Supplementary Table 1),run:Lestaurtinib_02752_R3,Plate:MR025
# [2] = compound concentrations:100 nM and 1000 nM (sheet 'Lestaurtinib' of Supplementary Table 1),run:Lestaurtinib_02765_R1,Plate:MR026
# [3] = compound concentrations:100 nM and 1000 nM (sheet 'Lestaurtinib' of Supplementary Table 1),run:Lestaurtinib_02768_R1,Plate:MR028
# [4] = compound concentrations:100 nM and 1000 nM (sheet 'Lestaurtinib' of Supplementary Table 1),run:Lestaurtinib_02795_R1,Plate:MR022
# [5] = compound concentrations:100 nM and 1000 nM (sheet 'Lestaurtinib' of Supplementary Table 1),run:Lestaurtinib_02802_R2,Plate:MR029
# [6] = compound concentrations:100 nM and 1000 nM (sheet 'Lestaurtinib' of Supplementary Table 1),run:Lestaurtinib_02802_R3,Plate:MR029
# [7] = compound concentrations:100 nM and 1000 nM (sheet 'Lestaurtinib' of Supplementary Table 1),run:Lestaurtinib_03252_R2,Plate:MR032
# [8] = compound concentrations:100 nM and 1000 nM (sheet 'Lestaurtinib' of Supplementary Table 1),run:Lestaurtinib_02339_R2,Plate:MR001
# [9] = compound concentrations:100 nM and 1000 nM (sheet 'Lestaurtinib' of Supplementary Table 1),run:Lestaurtinib_02364_R2,Plate:MR002
substance,measurement,setting,value
Lestaurtinib,potency estimated from few doses,MAP2K2; [1],1310 nM
same,potency estimated from few doses,MAP2K2; [2],722 nM
same,potency estimated from few doses,"MAP2K2; compound concentrations:100 nM and 1000 nM (sheet 'Lestaurtinib' of Supplementary Table 1),run:Lestaurtinib_02766_R2,Plate:MR027",959 nM
same,potency estimated from few doses,"MAP2K2; compound concentrations:100 nM and 1000 nM (sheet 'Lestaurtinib' of Supplementary Table 1),run:Lestaurtinib_02766_R3,Plate:MR027",1320 nM
same,potency estimated from few doses,MAP2K2; [3],1590 nM
same,potency estimated from few doses,MAP2K2; [4],925 nM
same,potency estimated from few doses,"MAP2K2; compound concentrations:100 nM and 1000 nM (sheet 'Lestaurtinib' of Supplementary Table 1),run:Lestaurtinib_02795_R2,Plate:MR022",722 nM
same,potency estimated from few doses,MAP2K2; [5],958 nM
same,potency estimated from few doses,MAP2K2; [6],1490 nM
same,potency estimated from few doses,"MAP2K2; compound concentrations:100 nM and 1000 nM (sheet 'Lestaurtinib' of Supplementary Table 1),run:Lestaurtinib_02896_R2,Plate:MR030",744 nM
same,potency estimated from few doses,"MAP2K2; compound concentrations:100 nM and 1000 nM (sheet 'Lestaurtinib' of Supplementary Table 1),run:Lestaurtinib_02896_R3,Plate:MR030",804 nM
same,potency estimated from few doses,"MAP2K2; compound concentrations:100 nM and 1000 nM (sheet 'Lestaurtinib' of Supplementary Table 1),run:Lestaurtinib_03172_R3,Plate:MR031",475 nM
same,potency estimated from few doses,MAP2K2; [7],790 nM
same,potency estimated from few doses,"MAP2K2; compound concentrations:100 nM and 1000 nM (sheet 'Lestaurtinib' of Supplementary Table 1),run:Lestaurtinib_03260_R2,Plate:MR033",1600 nM
same,potency estimated from few doses,MAP2K6; [8],162 nM
same,potency estimated from few doses,"MAP2K6; compound concentrations:100 nM and 1000 nM (sheet 'Lestaurtinib' of Supplementary Table 1),run:Lestaurtinib_02339_R3,Plate:MR001",96.9 nM
same,potency estimated from few doses,MAP2K6; [9],135 nM
same,potency estimated from few doses,"MAP2K6; compound concentrations:100 nM and 1000 nM (sheet 'Lestaurtinib' of Supplementary Table 1),run:Lestaurtinib_02367_R1,Plate:MR003",158 nM
same,potency estimated from few doses,"MAP2K6; compound concentrations:100 nM and 1000 nM (sheet 'Lestaurtinib' of Supplementary Table 1),run:Lestaurtinib_02367_R2,Plate:MR003",190 nM
same,potency estimated from few doses,"MAP2K6; compound concentrations:100 nM and 1000 nM (sheet 'Lestaurtinib' of Supplementary Table 1),run:Lestaurtinib_02367_R3,Plate:MR003",165 nM
same,potency estimated from few doses,"MAP2K6; compound concentrations:100 nM and 1000 nM (sheet 'Lestaurtinib' of Supplementary Table 1),run:Lestaurtinib_02381_R1,Plate:MR004",175 nM
same,potency estimated from few doses,"MAP2K6; compound concentrations:100 nM and 1000 nM (sheet 'Lestaurtinib' of Supplementary Table 1),run:Lestaurtinib_02407_R2,Plate:MR005",137 nM
same,potency estimated from few doses,"MAP2K6; compound concentrations:100 nM and 1000 nM (sheet 'Lestaurtinib' of Supplementary Table 1),run:Lestaurtinib_02422_R3,Plate:MR006",151 nM
same,potency estimated from few doses,"MAP2K6; compound concentrations:100 nM and 1000 nM (sheet 'Lestaurtinib' of Supplementary Table 1),run:Lestaurtinib_02437_R1,Plate:MR007",184 nM
same,potency estimated from few doses,"MAP2K6; compound concentrations:100 nM and 1000 nM (sheet 'Lestaurtinib' of Supplementary Table 1),run:Lestaurtinib_02437_R2,Plate:MR007",189 nM
same,potency estimated from few doses,"MAP2K6; compound concentrations:100 nM and 1000 nM (sheet 'Lestaurtinib' of Supplementary Table 1),run:Lestaurtinib_02437_R3,Plate:MR007",22.9 nM
same,potency estimated from few doses,"MAP2K6; compound concentrations:100 nM and 1000 nM (sheet 'Lestaurtinib' of Supplementary Table 1),run:Lestaurtinib_02438_R3,Plate:MR008",132 nM
same,potency estimated from few doses,"MAP2K6; compound concentrations:100 nM and 1000 nM (sheet 'Lestaurtinib' of Supplementary Table 1),run:Lestaurtinib_02443_R2,Plate:MR009",140 nM
same,potency estimated from few doses,"MAP2K6; compound concentrations:100 nM and 1000 nM (sheet 'Lestaurtinib' of Supplementary Table 1),run:Lestaurtinib_02473_R1,Plate:MR010",176 nM
same,potency estimated from few doses,"MAP2K6; compound concentrations:100 nM and 1000 nM (sheet 'Lestaurtinib' of Supplementary Table 1),run:Lestaurtinib_02473_R2,Plate:MR010",144 nM
same,potency estimated from few doses,"MAP2K6; compound concentrations:100 nM and 1000 nM (sheet 'Lestaurtinib' of Supplementary Table 1),run:Lestaurtinib_02482_R1,Plate:MR011",212 nM
same,potency estimated from few doses,"MAP2K6; compound concentrations:100 nM and 1000 nM (sheet 'Lestaurtinib' of Supplementary Table 1),run:Lestaurtinib_02482_R3,Plate:MR011",254 nM
same,potency estimated from few doses,"MAP2K6; compound concentrations:100 nM and 1000 nM (sheet 'Lestaurtinib' of Supplementary Table 1),run:Lestaurtinib_02487_R1,Plate:MR012",142 nM
same,potency estimated from few doses,"MAP2K6; compound concentrations:100 nM and 1000 nM (sheet 'Lestaurtinib' of Supplementary Table 1),run:Lestaurtinib_02487_R2,Plate:MR012",190 nM
same,potency estimated from few doses,"MAP2K6; compound concentrations:100 nM and 1000 nM (sheet 'Lestaurtinib' of Supplementary Table 1),run:Lestaurtinib_02487_R3,Plate:MR012",157 nM
same,potency estimated from few doses,"MAP2K6; compound concentrations:100 nM and 1000 nM (sheet 'Lestaurtinib' of Supplementary Table 1),run:Lestaurtinib_02496_R1,Plate:MR013",146 nM
same,potency estimated from few doses,"MAP2K6; compound concentrations:100 nM and 1000 nM (sheet 'Lestaurtinib' of Supplementary Table 1),run:Lestaurtinib_02496_R2,Plate:MR013",132 nM
same,potency estimated from few doses,"MAP2K6; compound concentrations:100 nM and 1000 nM (sheet 'Lestaurtinib' of Supplementary Table 1),run:Lestaurtinib_02566_R1,Plate:MR014",207 nM
same,potency estimated from few doses,"MAP2K6; compound concentrations:100 nM and 1000 nM (sheet 'Lestaurtinib' of Supplementary Table 1),run:Lestaurtinib_02566_R2,Plate:MR014",121 nM
same,potency estimated from few doses,"MAP2K6; compound concentrations:100 nM and 1000 nM (sheet 'Lestaurtinib' of Supplementary Table 1),run:Lestaurtinib_02572_R2,Plate:MR015",149 nM
same,potency estimated from few doses,"MAP2K6; compound concentrations:100 nM and 1000 nM (sheet 'Lestaurtinib' of Supplementary Table 1),run:Lestaurtinib_02572_R3,Plate:MR015",193 nM
same,potency estimated from few doses,"MAP2K6; compound concentrations:100 nM and 1000 nM (sheet 'Lestaurtinib' of Supplementary Table 1),run:Lestaurtinib_02577_R2,Plate:MR016",158 nM
same,potency estimated from few doses,"MAP2K6; compound concentrations:100 nM and 1000 nM (sheet 'Lestaurtinib' of Supplementary Table 1),run:Lestaurtinib_02584_R3,Plate:MR017",243 nM
same,potency estimated from few doses,"MAP2K6; compound concentrations:100 nM and 1000 nM (sheet 'Lestaurtinib' of Supplementary Table 1),run:Lestaurtinib_02601_R1,Plate:MR018",172 nM
same,potency estimated from few doses,"MAP2K6; compound concentrations:100 nM and 1000 nM (sheet 'Lestaurtinib' of Supplementary Table 1),run:Lestaurtinib_02601_R3,Plate:MR018",321 nM
same,potency estimated from few doses,"MAP2K6; compound concentrations:100 nM and 1000 nM (sheet 'Lestaurtinib' of Supplementary Table 1),run:Lestaurtinib_02606_R2,Plate:MR019",140 nM
same,potency estimated from few doses,"MAP2K6; compound concentrations:100 nM and 1000 nM (sheet 'Lestaurtinib' of Supplementary Table 1),run:Lestaurtinib_02606_R3,Plate:MR019",180 nM
same,potency estimated from few doses,"MAP2K6; compound concentrations:100 nM and 1000 nM (sheet 'Lestaurtinib' of Supplementary Table 1),run:Lestaurtinib_02624_R2,Plate:MR020",154 nM
same,potency estimated from few doses,"MAP2K6; compound concentrations:100 nM and 1000 nM (sheet 'Lestaurtinib' of Supplementary Table 1),run:Lestaurtinib_02624_R3,Plate:MR020",149 nM
same,potency estimated from few doses,"MAP2K6; compound concentrations:100 nM and 1000 nM (sheet 'Lestaurtinib' of Supplementary Table 1),run:Lestaurtinib_02724_R1,Plate:MR021",141 nM
same,potency estimated from few doses,"MAP2K6; compound concentrations:100 nM and 1000 nM (sheet 'Lestaurtinib' of Supplementary Table 1),run:Lestaurtinib_02724_R2,Plate:MR021",113 nM
same,potency estimated from few doses,"MAP2K6; compound concentrations:100 nM and 1000 nM (sheet 'Lestaurtinib' of Supplementary Table 1),run:Lestaurtinib_02724_R3,Plate:MR021",151 nM
same,potency estimated from few doses,"MAP2K6; compound concentrations:100 nM and 1000 nM (sheet 'Lestaurtinib' of Supplementary Table 1),run:Lestaurtinib_02741_R1,Plate:MR023",92.6 nM
same,potency estimated from few doses,"MAP2K6; compound concentrations:100 nM and 1000 nM (sheet 'Lestaurtinib' of Supplementary Table 1),run:Lestaurtinib_02741_R2,Plate:MR023",113 nM
same,potency estimated from few doses,"MAP2K6; compound concentrations:100 nM and 1000 nM (sheet 'Lestaurtinib' of Supplementary Table 1),run:Lestaurtinib_02741_R3,Plate:MR023",130 nM
same,potency estimated from few doses,"MAP2K6; compound concentrations:100 nM and 1000 nM (sheet 'Lestaurtinib' of Supplementary Table 1),run:Lestaurtinib_02748_R2,Plate:MR024",231 nM
same,potency estimated from few doses,"MAP2K6; compound concentrations:100 nM and 1000 nM (sheet 'Lestaurtinib' of Supplementary Table 1),run:Lestaurtinib_02748_R3,Plate:MR024",190 nM
same,potency estimated from few doses,MAP2K6; [1],175 nM
same,potency estimated from few doses,MAP2K6; [2],218 nM
same,potency estimated from few doses,"MAP2K6; compound concentrations:100 nM and 1000 nM (sheet 'Lestaurtinib' of Supplementary Table 1),run:Lestaurtinib_02765_R2,Plate:MR026",200 nM
same,potency estimated from few doses,"MAP2K6; compound concentrations:100 nM and 1000 nM (sheet 'Lestaurtinib' of Supplementary Table 1),run:Lestaurtinib_02765_R3,Plate:MR026",115 nM
same,potency estimated from few doses,MAP2K6; [3],183 nM
same,potency estimated from few doses,MAP2K6; [4],143 nM
same,potency estimated from few doses,MAP2K6; [5],180 nM
same,potency estimated from few doses,MAP2K6; [6],440 nM
same,potency estimated from few doses,"MAP2K6; compound concentrations:100 nM and 1000 nM (sheet 'Lestaurtinib' of Supplementary Table 1),run:Lestaurtinib_03172_R1,Plate:MR031",154 nM
same,potency estimated from few doses,MAP2K6; [7],296 nM
same,potency estimated from few doses,"MAP2K6; compound concentrations:100 nM and 1000 nM (sheet 'Lestaurtinib' of Supplementary Table 1),run:Lestaurtinib_03260_R1,Plate:MR033",161 nM
same,potency estimated from few doses,"MAP2K6; compound concentrations:100 nM and 1000 nM (sheet 'Lestaurtinib' of Supplementary Table 1),run:Lestaurtinib_03260_R3,Plate:MR033",140 nM
same,potency estimated from few doses,"MAP4K2; compound concentrations:100 nM and 1000 nM (sheet 'Lestaurtinib' of Supplementary Table 1),run:Lestaurtinib_02339_R1,Plate:MR001",329 nM
same,potency estimated from few doses,MAP4K2; [8],231 nM
same,potency estimated from few doses,"MAP4K2; compound concentrations:100 nM and 1000 nM (sheet 'Lestaurtinib' of Supplementary Table 1),run:Lestaurtinib_02364_R1,Plate:MR002",180 nM
same,potency estimated from few doses,MAP4K2; [9],196 nM
